GDH-TPI counter-1: counter-screen for M. tuberculosis FBA inhibitors: GDH-TPI coupled enzymes; GDH-TPI coupled enzyme counterscreen, NADH absorbance; inhibition, % at 4.8 µM; 360,000 tested, 1.2% active; AID 588335; in the data active = inhibition above about 30%;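 note: 0% = DMSO wells and 100% = wells lacking the enzyme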
Rv3671c inh: inhibitors of M. tuberculosis serine protease Rv3671c | inhibition, % at 5.96 µM | 320,000 tested, 0.048% active; in the data active = inhibition above about 38%;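 note: extracellular domain of Rv3671c used as enzyme; 0% = enzyme with DMSO and 100% = no enzyme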
FBA Mtb inh: inhibitors of M. tuberculosis fructose-bisphosphate aldolase; P9WQA3; purified M. tuberculosis FBA, fluorescence read-out; 360,000 tested, 2.3% active; inhibition, % at 1 µM; AID 588726;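 note: 0% = vehicle and 100% = reference inhibitor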
Target sequence (P9WQA3 whole entry, looked up): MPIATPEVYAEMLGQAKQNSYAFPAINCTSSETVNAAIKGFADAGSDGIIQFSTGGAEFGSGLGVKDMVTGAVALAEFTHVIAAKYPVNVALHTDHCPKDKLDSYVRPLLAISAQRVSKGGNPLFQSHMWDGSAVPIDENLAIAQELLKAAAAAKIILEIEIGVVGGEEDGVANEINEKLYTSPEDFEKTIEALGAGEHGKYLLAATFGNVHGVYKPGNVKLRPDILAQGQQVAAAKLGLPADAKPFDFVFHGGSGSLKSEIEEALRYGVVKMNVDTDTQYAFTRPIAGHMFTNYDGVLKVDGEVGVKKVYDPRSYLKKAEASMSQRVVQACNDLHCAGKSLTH
Mtb UGM inh: inhibitors of M. tuberculosis UDP-galactopyranose mutase. purified UGM, fluorescence polarization probe displacement. inhibition, % at 10 µM. P9WIQ1. 320,000 tested, 0.06% active; in the data active = inhibition above about 10%, passing the limit was not always enough
Mtb FBA confirm: Mtb FBA inhibition, confirmed; shares compounds with FBA Mtb inh; purified M. tuberculosis FBA, fluorescence read-out; inhibition, % at 1 µM; 5,600 tested, 78% active;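 note: 0% = vehicle wells and 100% = reference inhibitor wells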
GDH-TPI counter-2: GDH-TPI inhibition counter-screen for FBA inhibitors; shares compounds with FBA Mtb inh; GDH-TPI coupled enzyme counterscreen, fluorescence; inhibition, % at 1 µM; 5,600 tested, 81% active; in the data active = inhibition above about 10%
The depositor's hits bear a star. In the library only some 3.5% were active in any assay of this set; here they are far more common. Cut-off read from the data, not from the text of the source, unless noted: active = inhibition above about 27%; inactive = the rest.

Screening OC1(c2ccc(Cl)cc2)CCN(Cc2c[nH]c3ccccc23)CC1 returned GDH-TPI counter-1 -14.0, Rv3671c inh -6.2, FBA Mtb inh 0.7 and Mtb UGM inh 0.2.
`CCCCn1c(-c2ccc(OC)cc2)nc2c(=O)n(C)c(=O)[nH]c21` gave GDH-TPI counter-1 -4.4, Rv3671c inh 0.5, FBA Mtb inh 57.8*, Mtb UGM inh -2.1, Mtb FBA confirm 106.7* and GDH-TPI counter-2 105.9*.
Screening CCn1c(N)nc2ccccc21 returned GDH-TPI counter-1 -5.8, Rv3671c inh 2.1, FBA Mtb inh 1.8 and Mtb UGM inh -1.2.
For CCC1CCCCN1CCCNC(=O)c1ccc2c(c1)N(Cc1ccc(F)cc1)C(=O)c1ccccc1S2=O (configuration not stated) the results were GDH-TPI counter-1 5.2, Rv3671c inh 2.3, FBA Mtb inh 1.6 and Mtb UGM inh 0.1.
Screening Cc1ccc(Cn2c(=N)c(C(=O)NC3CCCCC3)cc3c(=O)n4ccccc4nc32)cc1 returned GDH-TPI counter-1 -3.4, Rv3671c inh 0.0, FBA Mtb inh 24.4 and Mtb UGM inh 0.8.
For Cc1cccc(CNc2ncnc3ccc(-c4ccc5c(c4)OCO5)cc23)c1 the results were GDH-TPI counter-1 14.1, Rv3671c inh -30.5, FBA Mtb inh 7.2 and Mtb UGM inh 2.6.
`COc1cc2c(c3ccccc13)CCCC2=O` gave GDH-TPI counter-1 11.5, FBA Mtb inh 110.3*, Mtb FBA confirm 115.9* and GDH-TPI counter-2 91.2*.
CC(=O)C1C(c2ccc(Cl)cc2)c2c(noc2C)CC1(C)O (configuration not stated) was read as GDH-TPI counter-1 13.1, Rv3671c inh 2.4, FBA Mtb inh 1.0 and Mtb UGM inh 1.3.
Screening CCCCNC(=O)c1nc(C2CCN(S(=O)(=O)c3cccc(C(F)(F)F)c3)CC2)oc1-c1cccc(C(F)(F)F)c1 returned FBA Mtb inh -1.5.
`Cc1ccc(-c2cc(C(=O)Nc3sc4c(c3C(=O)NCc3ccco3)CCC4)[nH]n2)c(O)c1` gave GDH-TPI counter-1 15.6, Rv3671c inh -11.1, FBA Mtb inh 2.4 and Mtb UGM inh 0.0.
`COc1cccc(CN2CC(C(=O)NCCc3cn4cccnc4n3)CCC2=O)c1` (configuration not stated) gave GDH-TPI counter-1 2.6, FBA Mtb inh 47.1*, Mtb FBA confirm 101.9* and GDH-TPI counter-2 71.1*.
Cc1ccccc1-c1nc(C#N)c(N2CCCCC2)o1 was read as GDH-TPI counter-1 -4.7, Rv3671c inh 6.6, FBA Mtb inh 70.4*, Mtb UGM inh -2.5, Mtb FBA confirm 7.8 and GDH-TPI counter-2 2.0.
Screening C/C(=N\Nc1nc2ccccc2[nH]1)c1ccccn1 returned GDH-TPI counter-1 9.2, Rv3671c inh 2.6, FBA Mtb inh -4.1 and Mtb UGM inh -2.6.
COCC1CCN(Cc2c(C(=O)N3CCc4ccccc4C3)nc3ccc(Cl)cn23)C1 (configuration not stated) was read as GDH-TPI counter-1 -1.0, FBA Mtb inh 1.0 and Mtb UGM inh -0.9.
CCOC(=O)CCc1c(C)n(CC)c2cc(-c3ccccc3OC)nn2c1=O was read as GDH-TPI counter-1 7.6, Rv3671c inh -2.5, FBA Mtb inh 66.5*, Mtb UGM inh 1.2, Mtb FBA confirm active and GDH-TPI counter-2 active.
`CN(CC(=O)Nc1cc(Cl)ccc1-n1cncn1)Cc1ccccc1N1CCOCC1` gave GDH-TPI counter-1 7.1 and FBA Mtb inh 5.9.
`Cc1nnsc1-c1nnc(SCC(=O)c2ccccc2)n1C1CC1` gave GDH-TPI counter-1 5.6, Rv3671c inh 2.3, FBA Mtb inh 4.1 and Mtb UGM inh -1.9.
Nc1ncc2c(n1)-c1ccccc1CC2 was read as GDH-TPI counter-1 19.2, Rv3671c inh 12.3, FBA Mtb inh 63.6*, Mtb UGM inh 2.4, Mtb FBA confirm 17.2 and GDH-TPI counter-2 9.3.
O=C(NCc1ccco1)c1cc2nc(-c3ccc4c(c3)OCO4)cc(C(F)(F)F)n2n1 was read as GDH-TPI counter-1 21.4, Rv3671c inh -14.4, FBA Mtb inh 0.0 and Mtb UGM inh -2.0.
CCOc1cc(/C=N/NC(=O)c2cc(-c3cccnc3)nc3ccccc23)ccc1O was read as GDH-TPI counter-1 51.2*, Rv3671c inh -1.7, FBA Mtb inh 107.9*, Mtb UGM inh 2.4, Mtb FBA confirm 5.7 and GDH-TPI counter-2 -0.9.
`CC(=O)N=Cc1c(C)c(C#N)c(=O)n(C)c1O` gave GDH-TPI counter-1 12.2, Rv3671c inh -5.9, FBA Mtb inh -2.6 and Mtb UGM inh -2.0.
Cc1c(NC(=O)COc2ccc3ccc(=O)oc3c2)c(=O)n(-c2ccccc2)n1C was read as GDH-TPI counter-1 15.5, Rv3671c inh -1.2, FBA Mtb inh 79.4*, Mtb UGM inh 1.2, Mtb FBA confirm 64.2* and GDH-TPI counter-2 56.6*.
Screening Nc1ccc(-c2nc3ccc([N+](=O)[O-])cc3[nH]2)cc1 returned GDH-TPI counter-1 22.3, Rv3671c inh -1.3, FBA Mtb inh 2.0 and Mtb UGM inh 0.2.
`Cc1c(OCc2ccc(C(=O)O)o2)ccc2c3c(c(=O)oc12)CCC3` gave GDH-TPI counter-1 12.4, Rv3671c inh 2.7, FBA Mtb inh 71.9*, Mtb UGM inh inconclusive, Mtb FBA confirm 27.7* and GDH-TPI counter-2 24.7*.
CCC(C)NS(=O)(=O)c1ccc(F)c(C(=O)Nc2c(F)cc(F)cc2Br)c1 (configuration not stated) was read as GDH-TPI counter-1 -3.5, Rv3671c inh -1.2, FBA Mtb inh -0.8 and Mtb UGM inh -1.3.
Screening Fc1cccc(-c2ncc(-c3ccccc3)o2)c1 returned GDH-TPI counter-1 4.4 and FBA Mtb inh 24.2.
For CCOC(=O)NN1C(=O)c2ccccc2NC1c1ccccc1 (configuration not stated) the results were GDH-TPI counter-1 7.8, Rv3671c inh 3.9, FBA Mtb inh 39.5*, Mtb UGM inh -4.0, Mtb FBA confirm active and GDH-TPI counter-2 active.
Screening CCn1c(-c2ccc(N)cc2)nc2ccccc21 returned GDH-TPI counter-1 3.4, Rv3671c inh 5.3, FBA Mtb inh 82.5*, Mtb UGM inh -1.1, Mtb FBA confirm 101.5* and GDH-TPI counter-2 77.7*.
Screening Cn1c(=O)[nH]c2c(nc(-c3ccc(Cl)cc3)n2C)c1=O returned GDH-TPI counter-1 -4.0, Rv3671c inh 0.2, FBA Mtb inh 28.4*, Mtb UGM inh -0.3, Mtb FBA confirm 3.4 and GDH-TPI counter-2 0.9.
For COc1ccc2oc(=O)c(C(=O)NCc3ccc(F)cc3)cc2c1 the results were GDH-TPI counter-1 7.1, Rv3671c inh -2.0, FBA Mtb inh 54.0*, Mtb UGM inh -3.0, Mtb FBA confirm 89.6* and GDH-TPI counter-2 70.0*.
CCc1ccc(CN(C)C(=O)c2cc(=O)c3ccccc3o2)cc1 was read as GDH-TPI counter-1 -16.3, Rv3671c inh -3.8, FBA Mtb inh -2.0 and Mtb UGM inh 4.2.
COc1ccc2cc(/C(C)=N/NC(=O)c3cc(-c4cccnc4)nc4ccccc34)ccc2c1 was read as GDH-TPI counter-1 12.4, Rv3671c inh -4.5, FBA Mtb inh 33.8*, Mtb UGM inh 0.8, Mtb FBA confirm 104.9* and GDH-TPI counter-2 88.8*.
